PubChem BioAssay (NCI)
About 83,000 compounds went through this panel and 20% of them were active in at least one assay; those are over-represented in the sample as a whole.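 The test compound was applied at a single concentration to cells in 96-well plates for 48 hours, and percent growth was recorded.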 Activity calls are given as the source filed them. The calls were made as follows: active = growth percent below 10; inactive = the rest.

Legend:
Assay in all cases: NCI-60 one-dose screen, 48 h (100 = growth as untreated, 0 = no growth, -100 = all killed)
Details in all cases: 10 µM unless noted
SR leukemia = system: SR leukemia
RPMI-8226 leukemia = system: RPMI-8226 leukemia
OVCAR-8 ovarian = system: OVCAR-8 ovarian
OVCAR-5 ovarian = system: OVCAR-5 ovarian
OVCAR-4 ovarian = system: OVCAR-4 ovarian
SK-OV-3 ovarian = system: SK-OV-3 ovarian
IGROV1 ovarian = system: IGROV1 ovarian
OVCAR-3 ovarian = system: OVCAR-3 ovarian
HS 578T breast = system: HS 578T breast
NCI/ADR-RES ovarian = system: NCI/ADR-RES ovarian

Measured: growth

CCCCOS(=O)(=O)c1ccccc1
inactive: SR leukemia 126% | RPMI-8226 leukemia 126% | OVCAR-8 ovarian 120% | OVCAR-5 ovarian 95.8% | OVCAR-4 ovarian 104% | SK-OV-3 ovarian 113% | IGROV1 ovarian 131% | OVCAR-3 ovarian 112% | HS 578T breast 107% | NCI/ADR-RES ovarian 107%

CCCCCCCCCCCCCCCCCC[S+](C)CC (stereo not drawn)
active: OVCAR-5 ovarian 9.31% | OVCAR-4 ovarian 7.76% | IGROV1 ovarian -34.2%
inactive: SR leukemia 32.7% | RPMI-8226 leukemia 30.4% | OVCAR-8 ovarian 13.9% | SK-OV-3 ovarian 49.5% | OVCAR-3 ovarian 45.1% | HS 578T breast 35.9% | NCI/ADR-RES ovarian 84.7%

O=[N+]([O-])c1ccc([I+]c2ccccc2)cc1
inactive: SR leukemia 17.7% | RPMI-8226 leukemia 41.6% | SK-OV-3 ovarian 50.2% | IGROV1 ovarian 43.4% | NCI/ADR-RES ovarian 28.9%
active: OVCAR-8 ovarian -27.6% | OVCAR-5 ovarian -85.8% | OVCAR-4 ovarian -91% | OVCAR-3 ovarian -15.3% | HS 578T breast 1.04%

OC(Cc1cc(CC(O)(C(F)(F)F)C(F)(F)F)nc(CC(O)(C(F)(F)F)C(F)(F)F)c1)(C(F)(F)F)C(F)(F)F
active: SR leukemia 4.85% | RPMI-8226 leukemia -7.53% | OVCAR-8 ovarian 9.71% | OVCAR-4 ovarian 6.38% | SK-OV-3 ovarian -16.8% | OVCAR-3 ovarian -3.61% | HS 578T breast 5.53% | NCI/ADR-RES ovarian 3.76%
inactive: OVCAR-5 ovarian 16.1% | IGROV1 ovarian 20.4%

Cc1cc2cccnc2c2ncccc12
inactive: RPMI-8226 leukemia 13.4% | OVCAR-8 ovarian 13% | OVCAR-5 ovarian 45.6% | OVCAR-4 ovarian 14.4% | IGROV1 ovarian 29.1% | OVCAR-3 ovarian 33.8% | HS 578T breast 61.3% | NCI/ADR-RES ovarian 11.2%
active: SR leukemia 6.21% | SK-OV-3 ovarian 1.57%

CC/C(=C(/CC)c1ccc(O)cc1)c1ccc(O)cc1
inactive: SR leukemia 21.1% | RPMI-8226 leukemia 61.7% | OVCAR-8 ovarian 80.1% | OVCAR-5 ovarian 89.4% | OVCAR-4 ovarian 76.8% | SK-OV-3 ovarian 38.4% | IGROV1 ovarian 82.4% | OVCAR-3 ovarian 62.1% | HS 578T breast 63% | NCI/ADR-RES ovarian 40.8%

COC(=O)c1nc(=S)[nH]c(C(=O)OC)c1C(=O)c1ccc(Cl)c(Cl)c1
inactive: SR leukemia 115% | RPMI-8226 leukemia 105% | OVCAR-8 ovarian 111% | OVCAR-5 ovarian 118% | OVCAR-4 ovarian 104% | SK-OV-3 ovarian 107% | IGROV1 ovarian 112% | OVCAR-3 ovarian 122% | HS 578T breast 102% | NCI/ADR-RES ovarian 110%

CCCCCCCCCCCCNCCCc1ccccc1
active: SR leukemia -34.3% | RPMI-8226 leukemia 6.17%
inactive: OVCAR-8 ovarian 79.3% | OVCAR-5 ovarian 81.2% | OVCAR-4 ovarian 46.5% | SK-OV-3 ovarian 103% | IGROV1 ovarian 75.4% | OVCAR-3 ovarian 83% | HS 578T breast 88.6% | NCI/ADR-RES ovarian 75.1%

NC(=S)Nc1ccc2c(c1)Cc1ccccc1-2
inactive: SR leukemia 84.9% | RPMI-8226 leukemia 62.1% | OVCAR-8 ovarian 84.5% | OVCAR-5 ovarian 101% | OVCAR-4 ovarian 83.4% | SK-OV-3 ovarian 98.1% | IGROV1 ovarian 88.3% | OVCAR-3 ovarian 98.3% | HS 578T breast 88.2% | NCI/ADR-RES ovarian 88.2%

CN(Cc1ccccc1)c1ccc(SC#N)cc1
inactive: RPMI-8226 leukemia 74.8% | OVCAR-8 ovarian 85% | OVCAR-5 ovarian 106% | OVCAR-4 ovarian 68.9% | SK-OV-3 ovarian 112% | IGROV1 ovarian 98.8% | OVCAR-3 ovarian 71.4% | HS 578T breast 89.7% | NCI/ADR-RES ovarian 86.7%
active: SR leukemia -6.68%

CC(C)(C)c1ccc(O)c(Br)c1
inactive: SR leukemia 106% | RPMI-8226 leukemia 85% | OVCAR-8 ovarian 103% | OVCAR-5 ovarian 98.1% | OVCAR-4 ovarian 101% | SK-OV-3 ovarian 120% | IGROV1 ovarian 111% | OVCAR-3 ovarian 99.2% | HS 578T breast 96.4% | NCI/ADR-RES ovarian 100%

Oc1ccc2c(c1)CCc1ccccc1-2
inactive: SR leukemia 104% | RPMI-8226 leukemia 105% | OVCAR-8 ovarian 106% | OVCAR-5 ovarian 92.4% | OVCAR-4 ovarian 90.9% | SK-OV-3 ovarian 105% | IGROV1 ovarian 116% | OVCAR-3 ovarian 112% | HS 578T breast 96.8% | NCI/ADR-RES ovarian 114%

CN(C)c1ccc(/C=C/c2cc[n+](C)c(/C=C/c3ccc(N(C)C)cc3)c2)cc1
inactive: OVCAR-5 ovarian 21.9% | OVCAR-4 ovarian 19.9% | IGROV1 ovarian 11% | OVCAR-3 ovarian 20.5% | HS 578T breast 32.9% | NCI/ADR-RES ovarian 58.8%
active: SR leukemia -34.3% | RPMI-8226 leukemia -26.4% | OVCAR-8 ovarian 5.17% | SK-OV-3 ovarian 7.83%

Cc1cc(N/N=C/c2ccccn2)nc2ccccc12
inactive: SR leukemia 11.5% | RPMI-8226 leukemia 13.7% | OVCAR-5 ovarian 37.9% | OVCAR-4 ovarian 16.4% | SK-OV-3 ovarian 31.6% | OVCAR-3 ovarian 28.6% | HS 578T breast 74.8%
active: OVCAR-8 ovarian 6.78% | IGROV1 ovarian 2.45% | NCI/ADR-RES ovarian 7.9%

Cc1ccccc1N=C(N)Nc1ccccc1C (tested in a mixture with another compound)
inactive: SR leukemia 49.6% | RPMI-8226 leukemia 46.6% | OVCAR-8 ovarian 73.7% | OVCAR-5 ovarian 91.6% | OVCAR-4 ovarian 82.2% | SK-OV-3 ovarian 98.5% | IGROV1 ovarian 62.6% | OVCAR-3 ovarian 78.8% | HS 578T breast 111% | NCI/ADR-RES ovarian 79.3%

C/C(=N/NC(N)=S)c1ccc(C)cc1
inactive: SR leukemia 94.6% | RPMI-8226 leukemia 71.4% | OVCAR-8 ovarian 76.7% | OVCAR-5 ovarian 111% | OVCAR-4 ovarian 88% | SK-OV-3 ovarian 98.8% | IGROV1 ovarian 105% | OVCAR-3 ovarian 62.8% | HS 578T breast 102% | NCI/ADR-RES ovarian 76%

O=[N+]([O-])c1ccc2c(c1)Cc1ccccc1-2
inactive: SR leukemia 91.4% | RPMI-8226 leukemia 121% | OVCAR-8 ovarian 98.9% | OVCAR-5 ovarian 91.3% | OVCAR-4 ovarian 97.3% | SK-OV-3 ovarian 112% | IGROV1 ovarian 94.7% | OVCAR-3 ovarian 103% | HS 578T breast 102% | NCI/ADR-RES ovarian 99%

CCCc1cc(=O)oc2c3c(c4c(c12)OC(C)(C)CC4)OC(C)[C@H](C)[C@@H]3O (stereo partly drawn)
inactive: SR leukemia 45.8% | RPMI-8226 leukemia 10.5% | OVCAR-8 ovarian 81.7% | OVCAR-5 ovarian 86% | OVCAR-4 ovarian 83.9% | SK-OV-3 ovarian 95.3% | IGROV1 ovarian 12.7% | OVCAR-3 ovarian 112% | HS 578T breast 74.7% | NCI/ADR-RES ovarian 81.7%

Cc1ccccc1NC(=O)Cc1csc2[n+]1C(=O)/C(=C/c1ccc([N+](=O)[O-])cc1)S2
inactive: SR leukemia 79.7% | RPMI-8226 leukemia 91.2% | OVCAR-8 ovarian 97.9% | OVCAR-5 ovarian 98.4% | OVCAR-4 ovarian 83.6% | SK-OV-3 ovarian 90.1% | IGROV1 ovarian 103% | OVCAR-3 ovarian 97.8% | HS 578T breast 98.6% | NCI/ADR-RES ovarian 100%

CCCCN(CCCC)CCCCCCCCCCO
inactive: SR leukemia 81% | RPMI-8226 leukemia 133% | OVCAR-8 ovarian 107% | OVCAR-5 ovarian 97.3% | OVCAR-4 ovarian 93.4% | SK-OV-3 ovarian 109% | IGROV1 ovarian 94% | OVCAR-3 ovarian 104% | HS 578T breast 105% | NCI/ADR-RES ovarian 103%

CC(O)C(O)C(O)C(O)C(O)C(=O)NNc1ccccc1 (stereo not drawn)
inactive: SR leukemia 49.7% | RPMI-8226 leukemia 99.1% | OVCAR-8 ovarian 96.4% | OVCAR-5 ovarian 84.6% | OVCAR-4 ovarian 96.5% | SK-OV-3 ovarian 99.5% | IGROV1 ovarian 80% | OVCAR-3 ovarian 99.4% | HS 578T breast 91.2% | NCI/ADR-RES ovarian 84.2%

CCc1cnc2ccccc2c1/C=C/c1ccc(N(C)C)cc1
active: SR leukemia 4.96%
inactive: RPMI-8226 leukemia 67.3% | OVCAR-8 ovarian 59.5% | OVCAR-5 ovarian 75% | OVCAR-4 ovarian 79.3% | SK-OV-3 ovarian 38.5% | IGROV1 ovarian 42% | OVCAR-3 ovarian 16.9% | HS 578T breast 62.8% | NCI/ADR-RES ovarian 21.8%

CC(CSc1n[nH]c(=S)s1)c1ccccc1 (stereo not drawn)
inactive: SR leukemia 84.5% | RPMI-8226 leukemia 103% | OVCAR-8 ovarian 109% | OVCAR-5 ovarian 127% | OVCAR-4 ovarian 94.1% | SK-OV-3 ovarian 102% | IGROV1 ovarian 110% | OVCAR-3 ovarian 117% | HS 578T breast 108% | NCI/ADR-RES ovarian 114%

Oc1ccccc1N=Cc1ccccc1
inactive: SR leukemia 79.2% | RPMI-8226 leukemia 62.9% | OVCAR-8 ovarian 84% | OVCAR-5 ovarian 104% | OVCAR-4 ovarian 107% | SK-OV-3 ovarian 104% | IGROV1 ovarian 94.5% | OVCAR-3 ovarian 76.2% | HS 578T breast 108% | NCI/ADR-RES ovarian 84.6%

CN(C)CCSC1=Nc2ccc(Cl)cc2C(c2ccccc2Cl)N(C)C1 (stereo not drawn)
inactive: SR leukemia 44.1% | RPMI-8226 leukemia 50.7% | OVCAR-8 ovarian 78.8% | OVCAR-5 ovarian 88.4% | OVCAR-4 ovarian 39.4% | SK-OV-3 ovarian 72% | IGROV1 ovarian 41.6% | OVCAR-3 ovarian 59.9% | NCI/ADR-RES ovarian 66%

CCCOC(=O)c1nc(N(CC2CCCCC2)C(=O)NC)sc1/N=C/c1ccccc1
active: SR leukemia -17.2% | RPMI-8226 leukemia -48.2% | OVCAR-3 ovarian 4.38% | NCI/ADR-RES ovarian -14%
inactive: OVCAR-8 ovarian 29% | OVCAR-5 ovarian 40% | OVCAR-4 ovarian 35.1% | SK-OV-3 ovarian 24.7% | IGROV1 ovarian 19.4%

CCCCCC[C@@H](O)C/C=C\CCCCCCCC(=O)OCCOC
inactive: SR leukemia 122% | RPMI-8226 leukemia 102% | OVCAR-8 ovarian 101% | OVCAR-5 ovarian 103% | OVCAR-4 ovarian 98.4% | SK-OV-3 ovarian 114% | IGROV1 ovarian 114% | OVCAR-3 ovarian 112% | HS 578T breast 101% | NCI/ADR-RES ovarian 104%

CC(=O)c1ccc2c(c1)CCc1ccccc1-2
inactive: SR leukemia 103% | RPMI-8226 leukemia 108% | OVCAR-8 ovarian 109% | OVCAR-5 ovarian 88.9% | OVCAR-4 ovarian 98.8% | SK-OV-3 ovarian 101% | IGROV1 ovarian 119% | OVCAR-3 ovarian 125% | HS 578T breast 103% | NCI/ADR-RES ovarian 119%

OC(c1cc(-c2ccc(Cl)cc2)nc2c(Cl)cccc12)C1CCCCN1 (stereo not drawn)
active: SR leukemia -39.4% | RPMI-8226 leukemia -17.3% | OVCAR-8 ovarian -75.2% | OVCAR-5 ovarian -70.9% | OVCAR-4 ovarian -85.6% | SK-OV-3 ovarian -73.4% | IGROV1 ovarian -73.7% | OVCAR-3 ovarian -95.1% | HS 578T breast -47.6% | NCI/ADR-RES ovarian -70.3%
